Measurements reported in PubChem BioAssay.
Calls of active or inactive are those of the source.

Experiments:
[1] = small molecules captured by biotinylated probe aFSTL3 – biochemical, small-molecule microarray, fluorescence 635/667, stem cell growth factor project, primary screen (AID 1064); settings: higher = more signal;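 further: measures binding of the biotinylated anti-FSTL3 antibody to printed compounds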
[2] = binders from COS7 lysate, DM2A8 probe, primary screen, torsin A project, cell lysate, small-molecule microarray, fluorescence 635/667 (AID 1065); settings: higher = more signal, COS7 lysate expressing mutant human TOR1A
[3] = small molecules captured by biotinylated probe aFGF2 – biochemical, small-molecule microarray, fluorescence 635/667, stem cell growth factor project, primary screen (AID 1067); settings: higher = more signal;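 further: measures binding of biotinylated aFGF2 protein to printed compounds on slides; z-score merges feature fluorescence and signal-to-noise across triplicate slides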
[4] = small molecules captured by biotinylated probe aFGF10 – biochemical, small-molecule microarray, fluorescence 635/667, stem cell growth factor project, primary screen (AID 1071); settings: higher = more signal;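 further: score merges 667 nm spot intensity and signal to noise from triplicate slides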
[5] = target: Neurogenic locus notch homolog protein 2 (Homo sapiens) (UniProt Q04721); test: small molecules binding Notch2 protein – biochemical, small-molecule microarray, 635 nm fluorescence, stem cell growth factors, primary screen (AID 1073); settings: higher = more signal
[6] = target: Pro-neuregulin-1, membrane-bound isoform (Homo sapiens) (UniProt Q02297); test: small molecules binding neuregulin-1 protein – biochemical, small-molecule microarray, fluorescence 635/667, psychiatric disease protein project, primary screen (AID 1075); settings: NRG1 binding, 635 nm fluorescence, higher = more signal;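 further: score combines 667 nm spot fluorescence with signal to noise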
[7] = tested on: Neuregulin-1 EGF-like domain; test: small molecules binding NRG1 EGF domain – biochemical, small-molecule microarray, 635 nm fluorescence, primary screen (AID 1081); settings: higher = more signal;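 further: binding of the protein to compounds printed on small-molecule microarray slides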
[8] = FRG1 expression reporter modulators in myotubes – cell-based, C2C12 myotubes, firefly/Renilla luciferase, luminescence, FRG1 inhibition for FSHD, primary screen (AID 1084); settings: FRG1 promoter luciferase, higher = more signal, called active from +8 up or from −8 down
[9] = small molecules captured by biotinylated probe aFST – biochemical, small-molecule microarray, fluorescence 635/667, stem cell growth factor project, primary screen (AID 1086); settings: higher = more signal;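 further: score merges 667 nm fluorescence with signal-to-noise of each printed compound spot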
[10] = binders of probe aHhip on microarray, primary screen, stem cell growth factor project, biochemical, small-molecule microarray, fluorescence 635/667 (AID 1087); settings: higher = more signal;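 further: score merges spot fluorescence at 667nm with spot signal to noise ratio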

Sequence of Pro-neuregulin-1, membrane-bound isoform (Homo sapiens) (Q02297 whole entry, looked up, the tested form may be a part, canonical isoform): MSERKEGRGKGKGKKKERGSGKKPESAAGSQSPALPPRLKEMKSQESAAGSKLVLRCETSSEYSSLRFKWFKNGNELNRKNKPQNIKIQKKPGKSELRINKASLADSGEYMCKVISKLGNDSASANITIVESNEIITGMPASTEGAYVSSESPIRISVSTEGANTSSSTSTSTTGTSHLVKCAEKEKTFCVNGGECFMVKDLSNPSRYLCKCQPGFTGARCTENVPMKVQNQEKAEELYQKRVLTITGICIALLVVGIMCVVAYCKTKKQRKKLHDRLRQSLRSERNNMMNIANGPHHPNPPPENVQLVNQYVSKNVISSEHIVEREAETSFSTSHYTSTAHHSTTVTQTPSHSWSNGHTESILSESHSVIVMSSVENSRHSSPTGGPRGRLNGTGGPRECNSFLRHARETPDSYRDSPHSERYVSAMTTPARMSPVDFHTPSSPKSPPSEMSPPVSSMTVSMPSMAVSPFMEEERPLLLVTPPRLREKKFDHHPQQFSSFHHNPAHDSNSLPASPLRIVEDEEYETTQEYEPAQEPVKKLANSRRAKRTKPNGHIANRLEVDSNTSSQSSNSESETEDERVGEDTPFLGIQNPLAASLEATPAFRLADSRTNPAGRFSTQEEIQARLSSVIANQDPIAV
Sequence of Neurogenic locus notch homolog protein 2 (Homo sapiens) (Q04721 whole entry, looked up, canonical isoform): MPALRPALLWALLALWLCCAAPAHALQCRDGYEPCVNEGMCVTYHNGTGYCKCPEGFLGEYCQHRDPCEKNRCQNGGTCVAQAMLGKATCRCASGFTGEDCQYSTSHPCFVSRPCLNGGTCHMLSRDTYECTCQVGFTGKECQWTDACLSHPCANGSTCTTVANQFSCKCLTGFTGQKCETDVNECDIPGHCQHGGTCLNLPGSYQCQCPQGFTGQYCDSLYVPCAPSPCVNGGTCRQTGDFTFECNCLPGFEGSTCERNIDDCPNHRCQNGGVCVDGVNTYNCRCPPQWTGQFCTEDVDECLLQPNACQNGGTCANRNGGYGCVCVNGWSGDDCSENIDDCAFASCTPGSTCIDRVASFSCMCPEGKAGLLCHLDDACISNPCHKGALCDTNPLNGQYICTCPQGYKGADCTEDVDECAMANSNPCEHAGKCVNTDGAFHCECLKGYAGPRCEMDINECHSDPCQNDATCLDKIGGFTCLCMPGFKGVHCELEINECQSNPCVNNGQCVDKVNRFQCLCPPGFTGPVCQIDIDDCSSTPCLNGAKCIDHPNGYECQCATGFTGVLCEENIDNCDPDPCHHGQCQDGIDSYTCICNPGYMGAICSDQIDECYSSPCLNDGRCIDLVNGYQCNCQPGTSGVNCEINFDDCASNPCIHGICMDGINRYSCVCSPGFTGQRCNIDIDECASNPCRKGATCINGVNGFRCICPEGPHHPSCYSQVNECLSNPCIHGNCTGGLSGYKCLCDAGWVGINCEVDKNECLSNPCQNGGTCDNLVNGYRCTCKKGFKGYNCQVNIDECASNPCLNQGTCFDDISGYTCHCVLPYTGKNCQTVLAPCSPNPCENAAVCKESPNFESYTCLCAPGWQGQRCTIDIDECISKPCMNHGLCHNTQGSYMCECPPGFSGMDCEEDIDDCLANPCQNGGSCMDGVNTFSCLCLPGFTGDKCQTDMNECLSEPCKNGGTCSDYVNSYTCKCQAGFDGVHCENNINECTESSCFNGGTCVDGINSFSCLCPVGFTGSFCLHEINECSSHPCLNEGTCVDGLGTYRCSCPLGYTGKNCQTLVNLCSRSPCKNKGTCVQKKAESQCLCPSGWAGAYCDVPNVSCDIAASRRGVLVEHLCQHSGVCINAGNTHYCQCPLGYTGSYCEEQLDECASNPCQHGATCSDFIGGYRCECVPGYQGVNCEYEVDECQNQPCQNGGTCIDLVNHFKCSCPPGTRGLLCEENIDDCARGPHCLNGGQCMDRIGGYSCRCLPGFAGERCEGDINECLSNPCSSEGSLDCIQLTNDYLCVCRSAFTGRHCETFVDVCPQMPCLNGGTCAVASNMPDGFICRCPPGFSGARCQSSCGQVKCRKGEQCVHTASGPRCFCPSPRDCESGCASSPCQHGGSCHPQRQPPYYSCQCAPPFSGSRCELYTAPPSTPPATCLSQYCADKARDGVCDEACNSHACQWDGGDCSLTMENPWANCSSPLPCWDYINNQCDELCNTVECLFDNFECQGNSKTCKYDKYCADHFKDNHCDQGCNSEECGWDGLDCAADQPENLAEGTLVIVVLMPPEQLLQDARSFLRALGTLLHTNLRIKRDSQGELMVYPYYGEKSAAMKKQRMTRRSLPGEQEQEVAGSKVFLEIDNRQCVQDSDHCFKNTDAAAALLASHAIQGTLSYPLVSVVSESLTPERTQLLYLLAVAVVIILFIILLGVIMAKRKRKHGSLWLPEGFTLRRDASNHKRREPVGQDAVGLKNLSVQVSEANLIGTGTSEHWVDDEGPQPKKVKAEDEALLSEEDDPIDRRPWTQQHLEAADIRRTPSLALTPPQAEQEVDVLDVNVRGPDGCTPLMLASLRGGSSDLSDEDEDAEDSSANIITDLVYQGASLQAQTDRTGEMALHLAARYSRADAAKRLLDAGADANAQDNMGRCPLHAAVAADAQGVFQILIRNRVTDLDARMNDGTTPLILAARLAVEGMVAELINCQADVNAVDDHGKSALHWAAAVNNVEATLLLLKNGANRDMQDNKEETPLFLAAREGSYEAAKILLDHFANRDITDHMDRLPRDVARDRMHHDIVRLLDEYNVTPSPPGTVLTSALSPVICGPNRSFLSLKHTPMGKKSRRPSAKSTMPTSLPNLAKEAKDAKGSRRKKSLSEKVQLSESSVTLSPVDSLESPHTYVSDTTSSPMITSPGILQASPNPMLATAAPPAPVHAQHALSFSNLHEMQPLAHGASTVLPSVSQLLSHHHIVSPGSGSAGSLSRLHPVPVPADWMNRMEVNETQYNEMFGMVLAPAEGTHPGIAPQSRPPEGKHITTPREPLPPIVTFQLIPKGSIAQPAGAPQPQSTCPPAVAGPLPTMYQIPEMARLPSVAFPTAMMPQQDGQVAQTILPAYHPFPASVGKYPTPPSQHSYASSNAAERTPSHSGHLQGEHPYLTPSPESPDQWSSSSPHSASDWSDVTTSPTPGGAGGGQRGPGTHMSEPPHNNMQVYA

Structure (SMILES)	composite z-score [1]	composite z-score [2]	composite z-score [3]	composite z-score [4]	composite z-score [5]	composite z-score [6]	composite z-score [7]	z-score [8]	composite z-score [9]	composite z-score [10]
CS(=O)(=O)CCOC(=O)C1=CC(CCCO)=CC(c2cccs2)N(Cc2cccc(OC(F)(F)F)c2)C=C1C(=O)OCCS(C)(=O)=O (stereo not given)	-0.215	1.76	-0.0753	0.0557	1.14	1.8	1.14	-0.176 (inactive)	0.425	-0.191
O=C(NN=C1C[C@@H](O)[C@@H](O)[C@@H]2[C@@H]3C(=O)N(c4ccc(F)cc4F)C(=O)[C@@H]3CC[C@@H]12)OCc1ccccc1	-0.105	0.361	-0.0845	0.215	0.283	0.113	-0.882	0.228 (inactive)	0.51	-0.0672
COc1ccccc1CN1C(=O)c2ccccc2[C@@]2(Cc3ccccc3N(C(C)C)C2=O)[C@@H]1c1ccc(CO)cc1	-0.111	-0.336	-0.186	-0.689	-0.294	-0.0492	-0.723	-2.45 (inactive)	0.351	-0.374
COC(=O)[C@H](C)NC(=O)CCC1CC(OC(=O)NCCc2ccc(F)cc2)CC2(CCCC(COC(=O)NCC(c3ccccc3)c3ccccc3)O2)O1 (stereo not given in full)	-0.342	-0.266	-0.124	0.462	1.29	0.846	1.2	1.38 (inactive)	0.107	-0.247
CCN1C(=O)[C@H]2[C@H]3[C@H](O)[C@H](O)CC(=NO[C@@H]4O[C@H](CO)[C@@H](O)[C@H](O)[C@H]4O)[C@@H]3CC[C@H]2C1=O	-0.0837	0.0566	-0.211	-0.078	-1.21	0.485	-1.11	0.183 (inactive)	-0.402	0.354
CC(C)CON=C1[C@H]2CCn3c(=O)n(-c4ccccc4)c(=O)n3[C@H]2[C@H](O)[C@@H]2O[C@H]12	-0.358	-0.0519	-0.102	0.325	0.532	-0.0371	0.323	-0.217 (inactive)	0.204	-0.069
C=C(CCCC)C(=O)CC[C@@H](OC(C)=O)c1cccc(OCCO)c1	-0.168	-0.371	-0.152	-0.565	-0.46	0.25	1.36	-3.56 (inactive)	-0.507	-0.0994
CO[C@H]1COC(=O)[C@H](C)COC(=O)CC=C[C@@H](C)[C@H](OC)COC(=O)CC=C[C@@H]1C	-0.654	0.682	-0.226	-0.0247	-0.217	-0.481	-0.311	0.847 (inactive)	-0.08	0.0854
CC(C)[C@@H](OCc1ccccc1)[C@H](C)C=NO[C@H](C)c1cn([C@H](CO)Cc2ccccc2)nn1	-0.479	0.227	-0.228	0.616	0.397	-0.154	0.658	-0.757 (inactive)	0.344	-0.409
C#CCCCON=C1C[C@@H](O)[C@@H](O)[C@@H]2[C@@H]3C(=O)N(Cc4ccccc4)C(=O)[C@@H]3CC[C@H]12	-0.304	0.251	-0.116	0.317	0.69	0.197	-0.0787	-0.0765 (inactive)	0.149	-0.169
COC(=O)C1=C(C)N(Cc2ccccc2)[C@]23O[C@](C(=O)OC)(C(=O)N2[C@@H]1c1ccccc1)[C@H]1CCOC(=O)[C@H]13	-0.602	0.601	-0.0956	0.649	0.783	-0.146	0.815	-0.203 (inactive)	0.0592	-0.0645
O=C1[C@H]2[C@H]3[C@H](O)[C@H](O)CC(=NO[C@@H]4O[C@H](CO)[C@@H](O)[C@H](O)[C@H]4O)[C@H]3CC[C@H]2C(=O)N1Cc1ccc2c(c1)OCO2	0.606	1.53	-0.104	-0.103	-0.475	0.266	0.592	-0.0585 (inactive)	0.319	-0.132
COCCCNC(=O)[C@@]1(C)c2ccccc2C(=O)N(Cc2ccc(OC(F)(F)F)cc2)[C@H]1c1ccc(CO)cc1	0.729	-0.255	-0.116	-0.0476	-0.505	0.785	1.45	-2.6 (inactive)	0.153	0.213
COC(=O)CC=C[C@@H](C)[C@@H](C=NO[C@H](C)c1cn([C@@H]2COC[C@H]2O)nn1)OC	-0.276	0.563	-0.0914	0.37	0.268	-0.482	0.951	-0.954 (inactive)	0.0889	0.0024
COc1ccc([Si](C)(C)[C@H]2[C@H](CCO)O[C@@]3(C(=O)N(Cc4cccc(NC(=O)[C@H](C)O)c4)c4ccccc43)[C@@H]2C)cc1	-0.456	0.634	-0.101	0.136	0.612	0.84	1.22	-2.68 (inactive)	-0.0054	0.212
C[C@@H]1C=CCC(=O)OC[C@H](C)C(=O)OC[C@H]2O[C@H]1C=C[C@H]2O	-0.414	0.304	0.0033	0.44	0.112	-0.175	0.615	-0.538 (inactive)	0.512	0.106
C[C@@H](c1ccccc1)N1C(=O)[C@H]2[C@H]3[C@H](O)C=CC(=O)[C@@H]3CC[C@H]2C1=O	-0.663	0.0994	-0.218	0.277	0.348	0.185	0.609	-0.608 (inactive)	0.123	-0.0738

Structure (SMILES)	composite z-score [1]	composite z-score [2]	composite z-score [3]	composite z-score [4]	composite z-score [5]	composite z-score [6]	composite z-score [7]	z-score [8]	composite z-score [9]	composite z-score [10]
CO[C@@H]1COC(=O)[C@H](C)NC(=O)[C@@H](C)COC(=O)CCC[C@H]1C	-0.438	0.402	-0.116	0.686	0.183	-0.0231	1.13	0.227 (inactive)	-0.163	-0.0296
CC(C)=CCCC(C)=CCON=C1[C@H]2CCn3c(=O)n(C)c(=O)n3[C@H]2[C@H](O)[C@@H]2O[C@H]12	-0.315	0.491	-0.156	0.585	0.38	0.763	1.05	-0.713 (inactive)	0.412	-0.0673
CCOC(=O)NN=C1C[C@@H](O)[C@@H](O)[C@@H]2[C@@H]3C(=O)N(C[C@@H]4CCCO4)C(=O)[C@@H]3CC[C@@H]12	-0.216	0.0306	-0.0786	0.454	0.453	0.121	0.69	0.52 (inactive)	0.0701	-0.0994
CO[C@H]1COC(=O)[C@H](C)NC(=O)[C@@H](C)COC(=O)CC=C[C@@H]1C	-0.618	1.06	-0.116	0.409	-0.0804	-0.194	0.547	-0.599 (inactive)	0.0356	-0.434
CC(=O)OC[C@H]1O[C@H](CCON=C(C)CCN2CCc3nc(-c4ccccc4)c(-c4ccccc4)cc3C2)C=C[C@@H]1OC(C)=O	-0.195	0.472	-0.119	0.173	0.0174	0.266	0.454	1.23 (inactive)	-0.105	0.0749
O=C1C[C@@H](O)[C@@H](O)[C@@H]2[C@@H]3C(=O)N(C4CCCCC4)C(=O)[C@@H]3CC[C@H]12	-0.472	0.176	-0.0638	0.593	0.698	0.0523	0.797	0.65 (inactive)	-0.22	-0.511
CCCNC(=O)[C@@H]1c2ccccc2C(=O)N(Cc2ccccc2Cl)[C@H]1c1ccc(CO)cc1	0.198	0.274	0.0336	0.633	1.17	0.963	1.21	-1.18 (inactive)	0.703	-0.216
N#Cc1ccc(NN2C(C(O)c3cc(C(F)(F)F)cc(C(F)(F)F)c3)C=CC3C(=O)N(c4ccccc4)C(=O)C32)cc1 (stereo not given)	0.0678	0.517	0.116	0.668	1.27	1.97	1.22	0.474 (inactive)	0.785	0.357
CN(C)c1ccc(C(O)C2C=CC3C(=O)N(c4ccccc4)C(=O)C3N2Nc2ccccc2F)cc1 (stereo not given)	0.357	-0.159	-0.0422	0.208	1.46	0.86	1.25	3.64 (inactive)	0.957	-0.212
CC(CCC(=O)OC[C@H]1O[C@H](C#Cc2ccccc2)C=C[C@@H]1Oc1ccc(C)cc1)=NO[C@@H](C)c1cn([C@H](CO)Cc2ccccc2)nn1	-0.583	0.0364	0.0092	0.63	0.161	0.122	0.0865	1.02 (inactive)	0.263	-0.327
C=C(/C(=C/C[C@H](OC(=O)c1ccncc1)c1ccc(OCCO)cc1)c1cnc2ccccc2c1)C(C)C	-0.185	0.727	-0.047	1.09	1.29	0.7	1.13	1.66 (inactive)	0.552	-0.0296
O=C1C[C@@H](O)[C@@H](O)[C@@H]2[C@@H]3C(=O)N(c4ccc(F)cc4F)C(=O)[C@@H]3CC[C@@H]12	-0.416	0.267	-0.122	0.315	0.627	0.0489	0.823	0.25 (inactive)	0.153	0.144
CCN1C(=O)[C@H]2[C@H]3[C@H](O)[C@H](O)CC(=NOCC=C(C)CCC=C(C)C)[C@H]3CC[C@H]2C1=O	-0.968	0.689	-0.117	0.923	0.698	0.65	1.07	-0.454 (inactive)	0.617	0.183
CCc1cc2c(nc1CC)CCN(CCC(C)=NOC[C@@H](O)COCc1ccco1)C2	0.394	2.81	-0.105	0.0103	0.95	-0.38	1.36	1.16 (inactive)	2.06	0.382
COc1cccc([C@@H]2Oc3ccc(Br)cc3C(=O)[C@H]2O)c1	-0.614	0.291	-0.0291	0.783	0.458	0.297	0.972	3.62 (inactive)	0.0846	0.235
Cn1cccc1C(O)C1C=CC2C(=O)NC(=O)C2N1Nc1ccccn1 (stereo not given)	-0.177	0.124	-0.179	-0.0312	0.359	0.782	0.371	1.63 (inactive)	0.339	0.0053
CC(C)CN1CCc2nc(-c3ccccc3)c3c(c2CC1)CO[C@@H](C)C3	0.0816	0.252	-0.0594	0.309	0.834	-0.117	0.132	-0.867 (inactive)	0.594	0.394
